Assay results: PubChem BioAssay (EPA / NIEHS)
Calls of active or inactive are those of the source. How the source made its calls: active means hit-call score of the fitted dose curve at least 0.9, where 1 is the maximum; inactive means score below 0.9.

Columns and labels:
Conditions in all cases: mRNA level, 48 h; actives raise or lower the signal
[1] = read-out: ATP-citrate lyase (ACLY), ACLY (gene 47); assay: LTEA_HepaRG_ACLY: Life Technologies and Expression Analysis (LTEA) Assay for ATP-citrate lyase (ACLY) using HepaRG (AID 2283466)
Summary of the method: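 qRT-PCR readout of ACLY transcript after 48 h chemical treatment of HepaRG cells; expression normalized to three housekeeping genes. Eight-point half-log series, highest 100 uM, 0.5% DMSO vehicle. Gain or loss fitted against DMSO baseline.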

[2] = read-out: Alkaline Phosphatase, Placental (ALPP) gene, ALPP (gene 250); assay: LTEA_HepaRG_ALPP: Life Technologies and Expression Analysis (LTEA) Assay for Alkaline Phosphatase, Placental (ALPP) gene using HepaRG (AID 2283468);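 on AC50: differentiated human HepaRG liver cells in serum-free induction medium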
Summary of the method: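 Using human liver HepaRG cells, chemicals are tested in duplicate over 48 h at half-log concentrations topping at 100 uM; phenobarbital 1 mM serves as induction control. ALPP mRNA change by qRT-PCR, bidirectional fit against vehicle.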

[3] = read-out: Bcl-2 (BAD) gene, BAD (gene 572); assay: LTEA_HepaRG_BAD: Life Technologies and Expression Analysis (LTEA) Assay for Bcl-2 (BAD) gene using HepaRG (AID 2283469)
Summary of the method: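 HepaRG, 48 h exposure, 8-pt half-log curve from 100 uM in 0.5% DMSO, duplicates. Readout: TaqMan qRT-PCR for BAD mRNA, housekeeping-normalised (ACTB/GAPDH/POLR2A); gain or loss fitted against DMSO baseline.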

[4] = read-out: Bcl-2 (BAX) gene, BAX (gene 581); assay: LTEA_HepaRG_BAX: Life Technologies and Expression Analysis (LTEA) Assay for Bcl-2 (BAX) gene using HepaRG (AID 2283470)
Summary of the method: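 Cells were thawed, plated for 48 h, moved to serum-free induction medium and dosed for 48 h (highest concentration 100 uM, half-log steps, 0.5% DMSO). Total RNA was then analysed for BAX expression by qRT-PCR.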

[5] = read-out: adenosine kinase (ADK) gene, ADK (gene 132); assay: LTEA_HepaRG_ADK: Life Technologies and Expression Analysis (LTEA) Assay for adenosine kinase (ADK) gene using HepaRG (AID 2283471)
Summary of the method: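 Differentiated HepaRG cells dosed 48 h in serum-free induction medium, 0.5% DMSO vehicle, eight half-log concentrations from 100 uM, in duplicate. ADK mRNA by TaqMan qRT-PCR normalised to ACTB, GAPDH, POLR2A; bidirectional fit versus DMSO.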

[6] = read-out: Alpha-fetoprotein (AFP) gene, AFP (gene 174); assay: LTEA_HepaRG_AFP: Life Technologies and Expression Analysis (LTEA) Assay for Alpha-fetoprotein (AFP) gene using HepaRG (AID 2283472)
Summary of the method: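 Chemicals were tested on differentiated HepaRG cells for 48 hours at eight concentrations up to 100 uM, with 0.5% DMSO as vehicle. AFP expression was then quantified by qRT-PCR and analyzed for gain or loss relative to DMSO.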

BCL2L11 (gene 10018) = assay: LTEA_HepaRG_BCL2L11: Life Technologies and Expression Analysis (LTEA) Assay for Bcl-2 (BCL2L11) gene using HepaRG (AID 2283473)
Summary of the method: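 Human hepatic HepaRG cultures are treated 48 h with test chemicals (maximum 100 uM, 0.5% DMSO vehicle). Expression of BCL2L11 is measured by qRT-PCR against ACTB, GAPDH and POLR2A, with activity in either direction scored relative to vehicle.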

[7] = read-out: Apolipoprotein A-V (APOA5) gene, APOA5 (gene 116519); assay: LTEA_HepaRG_APOA5: Life Technologies and Expression Analysis (LTEA) Assay for Apolipoprotein A-V (APOA5) gene using HepaRG (AID 2283474)
Summary of the method: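 Concentration-response of APOA5 expression in HepaRG: eight half-log doses to 100 uM, 48 h, qRT-PCR normalized to ACTB/GAPDH/POLR2A, bidirectional fitting with 0.5% DMSO as baseline.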

[8] = read-out: Apoptosis regulator Bcl-2 (Homo sapiens) (UniProt P10415); assay: LTEA_HepaRG_BCL2: Life Technologies and Expression Analysis (LTEA) Assay for Bcl-2 gene using HepaRG (AID 2283475)
Summary of the method: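 Plated human HepaRG cells are exposed to test chemicals for 48 h across eight concentrations from 100 uM downward in half-log steps (0.5% DMSO). BCL2 expression is then measured by qRT-PCR with housekeeping normalisation and fitted bidirectionally against vehicle.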

[9] = read-out: Bcl-2 (BID) gene, BID (gene 637); assay: LTEA_HepaRG_BID: Life Technologies and Expression Analysis (LTEA) Assay for Bcl-2 (BID) gene using HepaRG (AID 2283476)
Summary of the method: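 Cells are plated, cultured 48 h, switched to serum-free induction medium, then dosed 48 h (100 uM top, half-log steps, 0.5% DMSO). RNA is isolated and BID expression read by qRT-PCR.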

Caspase-3 (Homo sapiens) = Caspase-3 (Homo sapiens) (UniProt P42574); assay: LTEA_HepaRG_CASP3: Life Technologies and Expression Analysis (LTEA) Assay for cysteine-aspartic acid protease (CASP3) using HepaRG (AID 2283477)
Summary of the method: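 Transcript-level assay: CASP3 mRNA in human HepaRG after 48 h treatment, eight half-log concentrations from 100 uM in 0.5% DMSO, quantified by qRT-PCR.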

[10] = read-out: Cytochrome P450 (CYP24A1), CYP24A1 (gene 1591); assay: LTEA_HepaRG_CYP24A1: Life Technologies and Expression Analysis (LTEA) Assay for Cytochrome P450 (CYP24A1) using HepaRG (AID 2283478)
Summary of the method: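 Gene expression of CYP24A1 by TaqMan qRT-PCR in HepaRG after 48 h treatment, highest concentration 100 uM; activity fitted in both directions relative to DMSO vehicle.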

[11] = read-out: cysteine-aspartic acid protease (CASP8), CASP8 (gene 841); assay: LTEA_HepaRG_CASP8: Life Technologies and Expression Analysis (LTEA) Assay for cysteine-aspartic acid protease (CASP8) using HepaRG (AID 2283480)
Summary of the method: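 qRT-PCR readout of CASP8 mRNA, normalized to three housekeeping genes, after 48 h chemical exposure of HepaRG cells; 8-point half-log series, top 100 uM, 0.5% DMSO vehicle. Bidirectional curve fitting against DMSO baseline.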

[12] = read-out: Cytochrome P450 (CYP2B6), CYP2B6 (gene 1555); assay: LTEA_HepaRG_CYP2B6: Life Technologies and Expression Analysis (LTEA) Assay for Cytochrome P450 (CYP2B6) using HepaRG (AID 2283481)
Summary of the method: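 Human HepaRG, 48 h dosing, 0.5% DMSO vehicle, top dose 100 uM. CYP2B6 transcript by qRT-PCR, housekeeping-normalized, bidirectional curve fit.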

[13] = read-out: Cytochrome P450 2C19 (Homo sapiens) (UniProt P33261); assay: LTEA_HepaRG_CYP2C19: Life Technologies and Expression Analysis (LTEA) Assay for CYP2C19 using HepaRG (AID 2283482)
Summary of the method: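 Endpoint: CYP2C19 mRNA change, bidirectional fit vs 0.5% DMSO. Cells: HepaRG, 48 h exposure, eight-point series topping at 100 uM. Quantitation: qRT-PCR normalized to ACTB, GAPDH, POLR2A.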

CYP2C9 (gene 1559) = assay: LTEA_HepaRG_CYP2C9: Life Technologies and Expression Analysis (LTEA) Assay for CYP2C9 using HepaRG (AID 2283484)
Summary of the method: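 HepaRG, 48 h dosing, 8-pt half-log series, top 100 uM, 0.5% DMSO vehicle. Read-out: CYP2C9 transcript by TaqMan qRT-PCR, housekeeping-normalized (ACTB/GAPDH/POLR2A). Gain or loss fitted vs DMSO baseline.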

CYP2E1 (gene 1571) = assay: LTEA_HepaRG_CYP2E1: Life Technologies and Expression Analysis (LTEA) Assay for CYP2E1 using HepaRG (AID 2283485)
Summary of the method: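 Readout is qRT-PCR of CYP2E1 mRNA, normalized to three housekeeping genes and fitted bidirectionally against 0.5% DMSO. HepaRG cells were dosed 48 h at eight concentrations, highest 100 uM with half-log dilutions.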

[14] = read-out: Cytochrome P450 (CYP1A2), CYP1A2 (gene 1544); assay: LTEA_HepaRG_CYP1A2: Life Technologies and Expression Analysis (LTEA) Assay for Cytochrome P450 (CYP1A2) using HepaRG (AID 2283479)
Summary of the method: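 In duplicate wells, HepaRG cultures maintained in 0.5% DMSO were treated 48 h across an 8-point, half-log series topping at 100 uM; phenobarbital (1 mM) served as induction control. Expression was read by qRT-PCR.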

CYP2C8 (gene 1558) = assay: LTEA_HepaRG_CYP2C8: Life Technologies and Expression Analysis (LTEA) Assay for CYP2C8 using HepaRG (AID 2283483)
Summary of the method: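 HepaRG (human liver line), 48 h chemical exposure, 8-pt half-log series from 100 uM, 0.5% DMSO vehicle. Readout: CYP2C8 transcript by qRT-PCR, housekeeping-normalized. Bidirectional fit vs DMSO baseline.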

[15] = read-out: Peroxisomal acyl-coenzyme A oxidase 1 (ACOX1) gene, ACOX1 (gene 51); assay: LTEA_HepaRG_ACOX1: Life Technologies and Expression Analysis (LTEA) Assay for Peroxisomal acyl-coenzyme A oxidase 1 (ACOX1) gene using HepaRG (AID 2283467)
Summary of the method: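 HepaRG, 48 h chemical exposure, 8-pt half-log series from 100 uM top, 0.5% DMSO vehicle, duplicates. Readout: ACOX1 mRNA by Fluidigm qRT-PCR, housekeeping-normalized; bidirectional fit vs DMSO baseline.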

Measured: AC50

Chain of Cytochrome P450 2C19 (Homo sapiens) (P33261 whole entry, looked up): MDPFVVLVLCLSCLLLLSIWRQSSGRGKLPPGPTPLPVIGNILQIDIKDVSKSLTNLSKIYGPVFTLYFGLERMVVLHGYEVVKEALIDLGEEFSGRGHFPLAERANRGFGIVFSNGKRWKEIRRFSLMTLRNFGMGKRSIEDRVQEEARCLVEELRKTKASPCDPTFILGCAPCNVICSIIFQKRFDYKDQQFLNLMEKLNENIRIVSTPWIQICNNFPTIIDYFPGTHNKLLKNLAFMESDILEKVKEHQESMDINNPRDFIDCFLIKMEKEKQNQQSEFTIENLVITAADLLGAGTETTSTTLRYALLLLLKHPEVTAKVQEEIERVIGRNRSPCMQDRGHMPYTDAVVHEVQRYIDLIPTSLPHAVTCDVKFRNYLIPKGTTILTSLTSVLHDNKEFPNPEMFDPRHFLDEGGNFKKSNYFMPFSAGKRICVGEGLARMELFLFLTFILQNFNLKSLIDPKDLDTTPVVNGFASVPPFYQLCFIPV
Chain of Apoptosis regulator Bcl-2 (Homo sapiens) (P10415 whole entry, looked up): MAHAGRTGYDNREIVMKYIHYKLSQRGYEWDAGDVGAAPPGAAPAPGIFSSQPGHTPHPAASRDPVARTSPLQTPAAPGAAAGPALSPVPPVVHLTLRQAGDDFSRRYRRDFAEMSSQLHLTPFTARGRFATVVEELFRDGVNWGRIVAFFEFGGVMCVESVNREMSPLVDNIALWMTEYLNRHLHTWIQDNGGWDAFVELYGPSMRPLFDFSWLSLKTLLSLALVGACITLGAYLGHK
Chain of Caspase-3 (Homo sapiens) (P42574 whole entry, looked up): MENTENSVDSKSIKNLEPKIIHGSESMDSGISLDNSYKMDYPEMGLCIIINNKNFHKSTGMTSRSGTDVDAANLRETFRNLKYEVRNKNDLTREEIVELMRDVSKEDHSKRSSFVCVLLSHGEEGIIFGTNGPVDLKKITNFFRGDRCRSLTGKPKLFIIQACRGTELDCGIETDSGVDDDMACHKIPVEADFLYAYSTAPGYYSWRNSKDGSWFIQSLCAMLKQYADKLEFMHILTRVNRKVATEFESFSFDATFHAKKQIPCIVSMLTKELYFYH

CO[C@@H]1[C@H](OC(=O)NC(=O)CCl)CC[C@]2(CO2)[C@H]1[C@@]1(C)O[C@@H]1CC=C(C)C
active: [12] 0.0683 µM
not listed: [14] | CYP2C8 (gene 1558) | [15]
inactive: all other assays above

COC(=O)c1ccccc1N
not listed: [15]
inactive: all other assays above

Clc1ccc(C(c2ccc(Cl)cc2)C(Cl)Cl)cc1
active: [2] 50 µM | [6] 14 µM | [7] 60.5 µM | [12] 2.87 µM | [13] 7.66 µM | CYP2C8 (gene 1558) 12.7 µM | CYP2E1 (gene 1571) 52.5 µM
not listed: [14]
inactive: all other assays above

CCCCCOC(=O)c1ccccc1C(=O)OCCCCC
not listed: [10] | [14]
inactive: all other assays above

ClC1=C(Cl)C2(Cl)C3C(Cl)C=CC3C1(Cl)C2(Cl)Cl (configuration not stated)
active: [6] 22.7 µM | [12] 0.67 µM | [13] 2.22 µM | CYP2E1 (gene 1571) 7.54 µM
not listed: [4] | [10] | [14]
inactive: all other assays above

C1=Cc2cccc3cccc1c23
active: [14] 24.9 µM | [12] 37.8 µM
not listed: [4] | CYP2E1 (gene 1571) | CYP2C8 (gene 1558)
inactive: all other assays above

ClCCOCCCl
inactive: all assays above
